Results reported in article PMC4336329 (PLoS ONE, 2015).
About 14,000 (4.5%) of roughly 310,000 compounds showed an effect of 50% or more. The effect is printed as a negative number. The sample as a whole holds a higher share of strong results than the screen did.

target: human ether-à-go-go-related gene (hERG) potassium channel (human, UniProt Q12809); assay: primary screen, population patch clamp on CHO cells stably expressing hERG; higher = less effect of the substance
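Note: peak tail current of the secondary pulse compared with the same well before compound.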

human ether-à-go-go-related gene (hERG) potassium channel, sequence (Q12809 whole entry, looked up): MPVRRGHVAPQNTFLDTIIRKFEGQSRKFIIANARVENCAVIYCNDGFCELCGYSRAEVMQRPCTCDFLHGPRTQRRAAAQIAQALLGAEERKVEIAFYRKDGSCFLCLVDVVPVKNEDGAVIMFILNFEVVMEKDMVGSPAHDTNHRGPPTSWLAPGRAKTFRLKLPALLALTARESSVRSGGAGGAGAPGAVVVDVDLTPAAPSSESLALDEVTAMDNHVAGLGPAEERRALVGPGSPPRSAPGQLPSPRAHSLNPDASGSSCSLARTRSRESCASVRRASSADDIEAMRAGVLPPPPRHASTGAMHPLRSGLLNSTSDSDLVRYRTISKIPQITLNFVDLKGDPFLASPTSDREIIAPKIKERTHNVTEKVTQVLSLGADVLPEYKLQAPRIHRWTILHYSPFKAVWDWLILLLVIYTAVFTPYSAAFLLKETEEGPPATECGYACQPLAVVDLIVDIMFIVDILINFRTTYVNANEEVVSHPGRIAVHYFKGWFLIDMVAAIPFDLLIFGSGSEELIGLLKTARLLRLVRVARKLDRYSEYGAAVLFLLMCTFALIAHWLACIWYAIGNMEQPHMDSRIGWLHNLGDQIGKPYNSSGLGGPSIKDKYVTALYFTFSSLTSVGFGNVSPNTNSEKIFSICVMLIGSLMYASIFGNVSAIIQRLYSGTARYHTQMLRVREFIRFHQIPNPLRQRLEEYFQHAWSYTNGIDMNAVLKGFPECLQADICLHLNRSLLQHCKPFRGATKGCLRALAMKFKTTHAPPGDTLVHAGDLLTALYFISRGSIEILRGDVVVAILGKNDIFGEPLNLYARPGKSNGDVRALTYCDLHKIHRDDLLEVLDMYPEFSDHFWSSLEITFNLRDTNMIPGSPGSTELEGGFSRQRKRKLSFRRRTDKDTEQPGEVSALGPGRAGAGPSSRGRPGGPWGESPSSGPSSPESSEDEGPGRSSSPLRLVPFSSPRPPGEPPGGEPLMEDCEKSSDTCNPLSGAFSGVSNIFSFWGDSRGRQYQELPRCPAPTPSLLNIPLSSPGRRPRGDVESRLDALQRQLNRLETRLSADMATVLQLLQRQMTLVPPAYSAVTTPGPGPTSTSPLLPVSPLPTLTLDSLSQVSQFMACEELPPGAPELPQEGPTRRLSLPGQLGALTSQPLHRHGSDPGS

Compound | hERG current change (%, negative = inhibition) at 10uM [%]
COc1ccc(N2CCN(S(=O)(=O)c3ccc4c(c3)NC(=O)C(C)S4)CC2)cc1 (centres unmarked) | 6.85
COC(=O)c1sc2nc(SCc3cccc(Cl)c3)n(N)c(=O)c2c1C | 1.39
Cc1cc(S(=O)(=O)N2CCOCC2)ccc1NC(=O)c1ccc(F)cc1 | 1.32
Oc1ccc(Nc2nnc(-c3ccc(O)cc3)c3ccccc23)cc1 | 24.3
O=C(C1=C[C@@H](c2ccc3c(c2)OCO3)C[C@@H](OCCCCO)O1)N1CCN(Cc2ccc3c(c2)OCO3)CC1 | -65.9
CC(NC1CCCCC1)C(O)C12CC3CC(CC(C3)C1)C2.Cl (centres unmarked) | -16.4
COc1ccc2cnn(-c3ccc(OC(F)(F)Cl)cc3)c(=O)c2c1OC | 6.28
Cc1ccc(C(=O)N/C(=C/c2ccc(Cl)cc2)C(=O)N2CCOCC2)cc1 | -32.6
O=C(Nc1ccccc1)N1C2CCC1CC(O)(c1cccnc1)C2 (centres unmarked) | 8.01
Cc1cc(N2CCN(S(=O)(=O)c3ccc(Cl)cc3)CC2)c2ccccc2n1 | -77.8
O=C(CN1CCC(C(O)(c2ccccc2)c2ccccc2)CC1)Nc1ccccc1 | -42.1
COc1ccc(-n2nc(C(=O)NCC(=O)NCCCN3CC(C)CC(C)C3)c3ccccc3c2=O)cc1OC (centres unmarked) | -34
O=C(NC1CONC1=O)OCC(Cl)(Cl)Cl (centres unmarked) | 8.91
COc1cc(C(=O)Nc2c(C(=O)N3CCOCC3)oc3ccccc23)cc(OC)c1OC | -10
CCCC(C)c1nnc(NC(=O)C2CC(=O)N(CCc3ccc(F)cc3)C2)s1 (centres unmarked) | -30.1
NC(=O)c1ccccc1NC(=O)Nc1ccccc1Cl | 11.8
COc1ccc(C)cc1S(=O)(=O)N1CCN(S(=O)(=O)c2cc(C)ccc2OC)CC1 | -1.43
CC1(C)OC2CC3C4CC(F)C5=CC(=O)C=CC5(C)C4(F)C(O)CC3(C)C2(C(=O)CO)O1 (centres unmarked) | -7.01
Cc1ccc(-c2nc3cnccn3c2Nc2ccc3c(c2)OCO3)cc1 | -25.7
Cc1cc(C)c(CN2CCC(n3nccc3NC(=O)CCOc3ccccc3)CC2)cc1C | -26.1
CC(=O)c1ccc(N2CCN(C(=S)NCCCN(C)C)CC2)cc1 | 2.47

Compound | hERG current change (%, negative = inhibition) at 10uM [%]
c1ccc(-c2cn(C[C@H]3CC[C@H](Cn4cc(-c5ccccn5)nn4)O3)nn2)nc1 | -9.3
Cc1ccnc(NS(=O)(=O)c2ccc(NS(=O)(=O)Cc3ccccc3)cc2)n1 | 9.43
COc1cccc(CNC(=O)CCC2CCCN(C(=O)c3ccccc3N(C)C)C2)c1 (centres unmarked) | 0.174
Cc1ccccc1C(=O)NC(NC(=S)Nc1ccc(S(N)(=O)=O)cc1)C(Cl)(Cl)Cl (centres unmarked) | 19.3
Cc1ccc(NC(=O)COC(=O)CCc2ccccc2)c(Cl)c1 | 27.1
CC(C)CCC(O)(c1ccccc1)C(CN1CCOCC1)c1ccccc1.Cl (centres unmarked) | -1.36
CC(=NCc1cccnc1)c1c(O)n(-c2ccc(C)cc2)c(=O)[nH]c1=O | -8.92
Cc1ccc(CCNC(=O)C2CCN(S(=O)(=O)c3ccc4c(c3)NC(=O)C(C)S4)CC2)cc1 (centres unmarked) | -2.94
CCOC(=O)CSc1nc2cc3c(cc2cc1C#N)OCCO3 | 19
C=C(C)CN(CC)Cc1c(C(=O)N(C)CCCC)nc2ccccn12 | -20.7
CC1=C(C(=O)NC(C)c2ccccc2)C2(CCC(C)CC2)OC1=O (centres unmarked) | -4.71
O=C(COC(=O)Cc1ccc(Br)cc1)Nc1c(F)c(F)c(F)c(F)c1F | 13.4
O=C(OC(C(=O)c1c[nH]c2ccccc12)c1ccccc1)c1cnccn1 (centres unmarked) | 1.77
CCOc1ccc(N(CC(=O)NCc2ccccc2)S(C)(=O)=O)cc1 | -10.9
CCc1ccc(OCC(=O)NCC(c2ccc(Cl)cc2)N2CCCCC2)cc1 (centres unmarked) | -6.4
CC1=NN(C(=O)Cc2ccc(C)cc2)C(O)(c2cccnc2)C1 (centres unmarked) | 10.1
C[C@H](NC(=O)c1cc2c(cn1)[nH]c1ccccc12)C(=O)O | 18.4
COc1ccc2oc(-c3ccccc3)c(C(=O)N3CCOCC3)c2c1 | -8.44
c1ccc2c(c1)c1ccccc1n1c(-c3ccc4c(c3)OCO4)nnc21 | 3.9
CCOC(=O)N1CCC(N2C(=O)c3ccccc3C2Nc2cc(Cl)c(OC)cc2OC)CC1 (centres unmarked) | -45.5
O=C(CSc1nnc(-c2cccs2)n1-c1ccccc1)NCc1ccco1 | -73

Compound | hERG current change (%, negative = inhibition) at 10uM [%]
CC1(C)CC(NC(=O)Nc2ccc([N+](=O)[O-])cc2)CC(C)(C)N1 | 9.76
COc1ccc(NS(=O)(=O)c2cc3c(cc2C)N(C)CCO3)cc1 | -10.5
CC1=C(C(=O)Nc2ccccn2)C(c2ccc(N(C)C)cc2)n2ncnc2N1 (centres unmarked) | -62.7
Cc1ccc(/C=C/C(=O)OCC(=O)NC(=O)NCc2ccco2)cc1 | 18.7
O=C(O)COc1ccccc1/C=N/NC(=O)c1ccc2c(c1)OCCO2 | -2.93
COc1ccc(/C=C(\NC(=O)c2ccc(OC)cc2)C(=O)N2CCCCC2)cc1 | -3.21
CCOC(=O)C1(CCc2ccccc2)CCN(Cc2cc(OC)c(OC)cc2OC)CC1 | -77.4
O=C(Nc1ccc(Cl)cc1C(F)(F)F)c1ccccc1 | 8.81
Cc1ccc(/C(N)=N/OC(=O)C(C)c2ccc([N+](=O)[O-])cc2)cc1 (centres unmarked) | -4.62
Nc1nc(CN2CCN(Cc3ccc4c(c3)OCO4)CC2)nc(Nc2ccccc2)n1 | -75.6
O=C(NCc1cccc(OC(F)(F)F)c1)C1CCC(=O)N(Cc2cccc(F)c2)C1 (centres unmarked) | -50.1
COc1cccc(C(C(=O)NC2CCCC2)N(Cc2cccnc2)C(=O)Cc2cccs2)c1 (centres unmarked) | -5.67
COc1cccc(-c2nnc(SCC(=O)NCc3ccc4c(c3)OCO4)n2Cc2ccco2)c1 | -49.7
CCCCN1CCC(COC(=O)c2cc(Cl)c(N)c3c2OCCO3)CC1.Cl | -59.4
COc1cccc(CNC(=O)CCC2CCCN(C(=O)c3ccc(C)nc3)C2)c1 (centres unmarked) | 9.47
CC1=C/C(=N\NC(=O)c2ccccc2)CC1 | -53.1
Fc1ccc(N2CCN(c3cnc4ccccc4n3)CC2)cc1 | 6.24
Oc1ccc(-c2ccccc2)cc1CN1CCCCCC1 | -52.1
CCOC(=O)c1[nH]c(C)c(C(=O)OCCOc2cccc(C)c2)c1C | 5.99
Cc1ccc(OCC(=O)Nc2ccc(N3CCN(C(=O)c4ccco4)CC3)cc2)cc1 | -56.1
CCN(CC)CCN(Cc1cc2cc3c(cc2[nH]c1=O)OCCO3)C(=S)NCC(C)C | -4.96

Compound | hERG current change (%, negative = inhibition) at 10uM [%]
O=C(Nc1ccccc1N1CCN(C(=O)c2ccccc2)CC1)c1cc(Br)ccc1Cl | -55.6
O=C(COc1ccc([N+](=O)[O-])cc1)N1CCN(c2nnc(-c3ccccc3)c3ccccc23)CC1 | -66.5
O=C(c1cccs1)c1ccc(-c2cccs2)s1 | 1.57
COC(=O)c1ccc(N=C2SCC(=O)N2C)cc1 | 14.3
CCCCN1C(=O)c2ccc(C(=O)Nc3cccc(C)c3C)cc2C1=O | 17.2
COc1ccccc1C(=O)Nc1ccnn1C1CCN(Cc2ccn[nH]2)CC1 | -36.1
Cc1ccc(NS(=O)(=O)c2cccc(C(=O)O)c2)cc1S(=O)(=O)N1CCCCC1 | 3.3
CCN(CC)CCOC(=O)C(Cc1ccco1)Cc1cccc2ccccc12.O=C(O)C(=O)O (centres unmarked) | -76.8
Clc1ccc(OCCNCCc2ccccc2)cc1.O=C(O)C(=O)O | -73.7
COc1ccc(CCN(C)C(=O)C2CC(=O)N(Cc3ccc(C)cc3)C2)cc1OC (centres unmarked) | 0.405
O=C(COC(=O)c1cc2c(s1)CCCC2)NCc1ccccc1Cl | 1.44
COc1ccc(N2CCN(C(=O)c3ccc(S(=O)(=O)NCc4ccco4)cc3)CC2)cc1 | -54.7
COc1ccccc1C1NC(=O)NC(C)=C1C(=O)OC1CCCCC1 (centres unmarked) | 6.66
COc1cc2cc(C(=O)N3CCN(Cc4ccc5c(c4)OCO5)CC3)c(=O)oc2cc1OC | -0.572
CN(C)CCCN(C(=O)c1ccc(S(=O)(=O)N2CCc3ccccc32)cc1)c1nc2ccc(F)cc2s1.Cl | -13.7
Cc1ccc(Cn2ccc(NC(=O)c3cc(CC(C)C)on3)n2)cc1 | -8.08
CCN(CC)c1ccc2cc(-c3nc4ccccc4n3C)c(=O)oc2c1 | 22.9
CCN(CC)c1ccc(NC(=O)CN2CCN(c3ccccc3F)CC2)cc1 | -5.61
Cc1ccc(Nc2ncnc3c2nnn3Cc2ccccc2)cc1 | 8.07
CCOC(=O)c1c(CN(C)C)n(-c2ccc(C)cc2)c2cc(Br)c(O)cc12 | -35.8
